Tau fibril ThT: tau fibrillization inhibition (ThT binding); recombinant tau K18 P301L, heparin-induced fibrillization, ThT fluorescence; Potency, µM (titrated, usually from 57.4 µM), for inactives: at the top dose activity, negative = inhibition, hits mostly inhibitors; AID 1460; 270,000 compounds, 2.1% hits; P10636; note: nearly all actives have a fitted effect of over 55% in size
Target sequence (P10636 561-689 P618L limits assumed): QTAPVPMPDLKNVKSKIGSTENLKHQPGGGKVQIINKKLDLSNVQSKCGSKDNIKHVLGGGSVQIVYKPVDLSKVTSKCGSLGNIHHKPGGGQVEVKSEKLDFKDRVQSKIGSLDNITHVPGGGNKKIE
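K18 P301L tau (15 uM + 0.24 uM Alexa 594-tagged), heparin 20 uM, NaOAc pH 7, 6 h 37 C; ThT 30 uM, 1 h RT, ex 450/em 510 nm.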
VP16 counter: counter-screen for ROR gamma inhibitors: Gal4-VP16 reporter | Drosophila S2 Gal4-VP16 UAS-luciferase, luminescence, 20 h | Potency, µM (series often up to 53.6 µM), without a hit: at the top dose activity, negative = inhibition, hits mostly inhibitors | 310,000 compounds, 3.5% hits;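 note: Gal4-VP16 expression switched on by copper sulfate through the metallothionein promoter; nearly all actives have a fitted effect of over 50% in size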
Tau fluor counter: counter-screen for tau fibril formation inhibitors; AID 1463; 280,000 compounds, 0.93% hits; Potency, µM (titrated, usually from 57.7 µM), inactives show top-dose activity change, negative = decrease; tau K18 P301L Alexa594 fluorescence, heparin fibrillization; note: nearly all actives have a fitted effect of over 55% in size
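Human tau K18 P301L (15 uM unlabeled, 0.24 uM Alexa 594-labeled) in 100 mM sodium acetate pH 7 with 20 uM heparin, 6 hr at 37 C. ThT 30 uM added, 1 hr ambient; Alexa 594 FP and total fluorescence read at 555/632 nm.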
RORgamma inh: inhibitors of mouse ROR gamma transcriptional activity. Drosophila S2 Gal4-RORgamma UAS-luciferase reporter, 20 h. Potency, µM (titrated, usually from 53.6 µM), for inactives: top-dose activity change, negative = inhibition, hits mostly inhibitors. 310,000 compounds, 5.4% hits; note: nearly all actives have a fitted effect of over 60% in size
Target sequence (P51450 whole entry, looked up, the tested form may be a part): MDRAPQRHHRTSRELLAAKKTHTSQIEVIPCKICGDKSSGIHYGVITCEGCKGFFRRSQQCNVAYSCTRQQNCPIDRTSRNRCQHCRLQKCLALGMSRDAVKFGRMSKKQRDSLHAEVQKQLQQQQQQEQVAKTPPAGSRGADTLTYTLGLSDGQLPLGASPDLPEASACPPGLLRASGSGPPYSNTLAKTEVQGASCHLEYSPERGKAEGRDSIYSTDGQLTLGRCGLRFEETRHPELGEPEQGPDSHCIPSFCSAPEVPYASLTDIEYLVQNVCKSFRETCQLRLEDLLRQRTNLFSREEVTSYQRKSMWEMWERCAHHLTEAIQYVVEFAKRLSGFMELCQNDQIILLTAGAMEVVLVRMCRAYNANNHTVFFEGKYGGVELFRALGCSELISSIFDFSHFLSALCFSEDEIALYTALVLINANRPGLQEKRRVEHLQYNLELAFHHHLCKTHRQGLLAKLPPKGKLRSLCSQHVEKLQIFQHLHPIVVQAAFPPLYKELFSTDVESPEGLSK
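Compounds are pin-transferred onto Drosophila Schneider cells expressing a copper-inducible Gal4–ROR gamma transactivation domain fusion. After 1 hr, copper sulfate is added to 700 uM final; luciferase is read 20 hr later.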
Tau FP inhib: inhibitors of human tau fibril formation. Potency, µM (doses to about 57.7 µM), for inactives: top-dose activity, negative = inhibition, usual class: inhibitors. 280,000 compounds, 0.39% hits. P10636. K18 P301L tau heparin fibrillization, Alexa594 FP, 6 h; note: nearly all actives have a fitted effect of over 55% in size
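Human K18 P301L fragment (15 uM unlabeled plus 0.24 uM Alexa 594-labeled) in 100 mM sodium acetate pH 7 with compound, aggregation induced by 20 uM heparin for 6 hr at 37 C. ThT (30 uM) added for 1 hr, then Alexa 594 FP read.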
An asterisk follows results filed as active; [ ] = another dose, or the depositor's remark. Rows were chosen to be rich in hits. Some 7.3% of all compounds tested hit in one or more screens of this group. Calls come from the whole dose curve; as a rule, active = well fitted curve in the direction sought with a large enough effect; inconclusive = small, poorly fitted or top-dose-only effect, or another doubt; inactive = no such curve, though single readings can be large; an effect the other way counts as inactive or inconclusive. % is set by controls: 0 for no effect and ±100 for the full control effect; potency is the fitted concentration of half-maximal effect.

For Cc1cccc(/C=N/n2c(COc3ccccc3)n[nH]c2=S)c1 the results were VP16 counter inconclusive and RORgamma inh 7.1µM*.
O=C(c1ccco1)N1CCC2(CC1)CCN(C(c1ccccc1)c1ccccc1)CC2 was read as VP16 counter -7% and RORgamma inh 24%.
`O=C(Nc1ccccc1)c1cc2c(-c3ccccc3)nn(-c3ccccc3)c2s1` gave Tau fibril ThT -1%, Tau fluor counter inconclusive and Tau FP inhib 20µM*.
O=C(N/N=C/c1ccccc1Cl)c1n[nH]c2c1CCCC2 was read as Tau fibril ThT 9%, VP16 counter inconclusive, Tau fluor counter 17%, RORgamma inh 2.8µM* and Tau FP inhib -1%.
For O=C1OCCC1Sc1nnc(-c2ccc3c(c2)OCO3)o1 (configuration not stated) the results were Tau fibril ThT -3%, VP16 counter inconclusive, Tau fluor counter 7%, RORgamma inh 10µM* and Tau FP inhib 8%.
Screening COc1ccc2[nH]c3c(NCCC4=CCCCC4)ncnc3c2c1 returned Tau fibril ThT inconclusive, VP16 counter 7.1µM*, Tau fluor counter 7.9µM*[quencher], RORgamma inh inconclusive and Tau FP inhib inconclusive.
Screening Cc1noc(C)c1C(=O)NC(C)c1ccc(Cl)cc1Cl (configuration not stated) returned Tau fibril ThT 4%, VP16 counter 2%, Tau fluor counter 3%, RORgamma inh 14% and Tau FP inhib 10%.
CCc1cccc(CC)c1NC(=S)Nc1ccccc1 was read as Tau fibril ThT -6%, VP16 counter inconclusive, Tau fluor counter -3%, RORgamma inh 13µM* and Tau FP inhib -4%.
For CC(C)(C)CC(=O)NC(=S)Nc1ccccc1[N+](=O)[O-] the results were Tau fibril ThT 0%, VP16 counter inconclusive, Tau fluor counter -6%, RORgamma inh 6.3µM* and Tau FP inhib 5%.
Screening COC(=O)CCCC1=CC2=CC(=O)C(C)(OC(=O)c3cccs3)C(=O)C2=CN1c1ccc(OC)cc1 (configuration not stated) returned Tau fibril ThT 10µM*, VP16 counter -18%, Tau fluor counter -10%[11.6 µM], RORgamma inh 20% and Tau FP inhib inconclusive.
Fc1ccc(CNC(=S)Nc2cccc(C(F)(F)F)c2)cc1 was read as Tau fibril ThT -4%, VP16 counter inconclusive, Tau fluor counter -10%, RORgamma inh inconclusive and Tau FP inhib 0%.
For c1ccc(-c2cn3nc(-c4ccccc4)cnc3n2)cc1 the results were Tau fibril ThT 4%, VP16 counter -2%, Tau fluor counter 3%, RORgamma inh 8% and Tau FP inhib 11%.
CCC(=O)N1CCN=C1SCc1cccc(F)c1 was read as VP16 counter -5% and RORgamma inh -2%.
COc1ccc(-c2cc(C(C)=O)c(C)n2CCC(=O)Nc2ccc(C)c(Cl)c2)cc1 was read as Tau fibril ThT 7%, Tau fluor counter inconclusive and Tau FP inhib -4%.
O=C(O)c1cc(-c2ccc3ccccc3n2)nc2ccccc12 was read as VP16 counter 11µM* and RORgamma inh 5µM*.
For Cc1cccc(-c2nnc(SCc3ccccc3)o2)c1 the results were Tau fibril ThT -20%, VP16 counter -29%, Tau fluor counter -14%, RORgamma inh 14µM* and Tau FP inhib -13%.
Screening COCC(=O)Nc1ccc([N+](=O)[O-])cc1C returned Tau fibril ThT 9%, VP16 counter 2%, Tau fluor counter 16%, RORgamma inh -9% and Tau FP inhib -4%.
For CC(=O)c1cccc(NC(=O)CSc2nnc3ccc(-c4ccc(C)cc4)nn23)c1 the results were Tau fibril ThT 2%, Tau fluor counter -1% and Tau FP inhib -11%.
Screening Cc1ccc(C(=O)N/N=C\c2ccc(-c3ccc([N+](=O)[O-])cc3)o2)cn1 returned Tau fibril ThT 3.2µM*, VP16 counter -2%, Tau fluor counter -29%, RORgamma inh inconclusive and Tau FP inhib 6%.
CO/N=C(/C(=O)N[C@@H]1C(=O)N2C(C(=O)O)=C(COC(N)=O)CS[C@H]12)c1ccco1 was read as VP16 counter -1% and RORgamma inh 17%.
Screening Clc1ccc(Nc2nc(-c3ccccc3)c3cc(Cl)ccc3n2)cc1 returned Tau fibril ThT -14%, Tau fluor counter -22% and Tau FP inhib -16%.
For O=C(CSC(=S)N1CCOCC1)Nc1nc(-c2ccccc2)c(-c2ccccc2)o1 the results were Tau fibril ThT -8%, VP16 counter inconclusive, Tau fluor counter -16%, RORgamma inh 11µM* and Tau FP inhib -1%.
`Cc1nnc2n(C3CCCCC3)c(=O)c3c4c(sc3n12)CCC4` gave Tau fibril ThT 13µM*, VP16 counter -1%, Tau fluor counter 14µM*[quencher], RORgamma inh -8% and Tau FP inhib 6%.
Screening C#C[C@]1(O)CC[C@@H]2[C@H]3CCc4cc(OC)ccc4[C@@H]3CC[C@@]21C returned VP16 counter -2%[17 µM] and RORgamma inh 14%[16.9 µM].
Screening CCCCC(=O)Nc1sc2c(c1C(=O)OCC)CCC(C=O)=C2Cl returned Tau fibril ThT 25µM*, VP16 counter -17%, Tau fluor counter -22%, RORgamma inh 15% and Tau FP inhib -9%.
Cc1cc(/C=C2\C(=N)N3C(SCc4ccccc4)=NSC3=NC2=O)c(C)n1Cc1ccccc1 was read as Tau fibril ThT -10%, VP16 counter 0%, Tau fluor counter -7%, RORgamma inh 10% and Tau FP inhib 4%.
`CCNC(=O)COC(=O)COc1ccc(Cl)cc1C` gave Tau fibril ThT -8%, VP16 counter -12%, Tau fluor counter 3%, RORgamma inh -12% and Tau FP inhib 0%.
`O=C(NCc1ccccn1)C1CN(S(=O)(=O)c2ccccc2)CCN1S(=O)(=O)c1ccccc1` (configuration not stated) gave Tau fibril ThT -7%, VP16 counter -7%, Tau fluor counter -3%, RORgamma inh 11µM* and Tau FP inhib -2%.
For O=C(Nc1ccc(Cl)cc1)c1cc2c(-c3ccccc3)nn(-c3ccccc3)c2s1 the results were Tau fibril ThT 11%, Tau fluor counter -27% and Tau FP inhib 25µM*.
